Assay results: ChEMBL document CHEMBL4513216, “Probing the Open Global Health Chemical Diversity Library for Multistage-Active Starting Points for Next-Generation Antimalarials” (ACS Infect Dis, 2020)
About 2,100 (3.2%) of roughly 65,000 compounds showed an effect of 50% or more. The median lay at about -52%. Shown is part of a subset that was picked to be rich in strong results.

Test system: Plasmodium falciparum
Experiment: Screen against P. falciparum Asexual Blood Stage (ABS), at 5uM
Format: functional, Dd2
Conditions: tested at 5 uM

SMILES | INHIBITION
O=C(CCSC1CCc2ccccc2NC1=O)NCCCO (stereo unspecified) | -7.35%
Cc1ccc(-c2nccn2-c2ccc(OC3CCN(C)CC3)cc2)o1 | 55.1%
COCCN1CCN(Cc2cccc(C(=O)N(C)C)c2)CC1 | 7.48%
Cc1ccc2c(c1)CN(C(=O)c1cnc(C)cn1)C(CN(C)C)CO2 (stereo unspecified) | -86.1%
Cc1cccc(CN2CCOC(C)(C(=O)N3CCOCC3)C2)n1 (stereo unspecified) | -28.9%
CNC(=O)c1cn2cc(-c3cccc(Cl)c3)n(CC=C(C)C)c(=O)c2n1 | 56.6%
CCCC(C)NC1CCN(c2ccc(-n3ccnc3C)cc2)CC1 (stereo unspecified) | 52.3%
Cc1ccc(CN2CCc3onc(C(=O)NCCN(C)C)c3C2)o1 | -43.9%
Cc1cc(-n2cccn2)ccc1CN1CCC(O)(CN2CCCCC2)C1 (stereo unspecified) | 62.1%
O=C(N1CCCC1)N1CCC[C@]2(C[C@@H](OCc3ccncc3)CO2)C1 | -71.6%
CN(C)C(=O)c1cn2cc(-c3ccccc3Cl)n(CC3CC3)c(=O)c2n1 | 37.8%
Cc1sc2nc(CCN)nc(N3CCS(=O)(=O)CC3)c2c1C | -119%
Fc1cccc(N2CCCC3(CN(Cc4nccs4)CCO3)C2)c1 (stereo unspecified) | 0.276%
Cc1ccc(CN2C[C@@H]3C[C@H](C(=O)Nc4cccnc4)[C@H](C2)O3)cc1 | 41.3%
O=C(c1cocn1)N1CC[C@H]2OCC[C@@]2(COc2ncccc2F)C1 | -34.6%
CN(Cc1csc(-c2cnn(C)c2)n1)CC1CCN(CCO)CC1 | -6.54%
NC(=O)C(NC1CCN(CC2CCCCC2)CC1)c1ccccc1 (stereo unspecified) | -75%
COc1ccccc1C1CNCCN1C(=O)c1ccc(F)cc1 (stereo unspecified) | 69.7%
O=C(CCNCc1cccc(O)c1)N1CCc2sccc2C1 | 52.1%
CN(C)[C@H]1CCCCN(Cc2ccccc2Cn2cccn2)C1 | 51%
NCCn1nc(C2CCN(C(=O)Cc3ccccc3)C2)c2nccnc21 (stereo unspecified) | -28.7%
O=C(c1cocn1)N1C[C@H]2CCC[C@@]2(COc2ccccn2)C1 | 52.1%

SMILES | INHIBITION
COc1cc(CNCCn2ccnc2)cc2c1OCO2 | -86.4%
O=C(c1ccoc1)N1CCOC2(COCCN(CC3CC3)C2)C1 (stereo unspecified) | -17.6%
CCN(CC)CCNC(=O)c1cc(C(C)C)nc(N2CCCC2)n1 | -32.6%
Cc1cnc(CN(Cc2ccc(C#N)cc2F)C2CCN(C)C2)o1 (stereo unspecified) | 12.5%
Cc1cc(C)c(CNC(=O)NCCC2CCCO2)c(=O)[nH]1 (stereo unspecified) | 20.5%
CC(=O)N(Cc1noc(C)n1)C1CCN(CCOc2ccccc2)C1 (stereo unspecified) | -79.1%
CCc1nnc2n1CCN(Cc1ncc(-c3ccccc3)o1)C2 | 46.9%
CC(C)(C)NC(=O)N1CCC(Oc2ccc(C(F)(F)F)cn2)CC1 | -12%
Cc1cc(C)n(CC2CN(Cc3cnc(C)s3)CCO2)n1 (stereo unspecified) | 53.2%
COCCC(=O)N1CCC2(COCc3cnc(N(C)C)nc32)C1 (stereo unspecified) | -29%
Cc1ccc(CN2CCN(C3CSCCSC3)CC2CCO)o1 (stereo unspecified) | -73.5%
O=C(NC1CC1)c1nc(Cn2c(C(F)F)nc3ccccc32)no1 | -138%
O=C(NCc1nn(-c2ccccc2)c2c1CCC2)C1CC1 | -137%
N#Cc1ccc(CN2CCCC3(Cc4ccccc4CNC3=O)C2)cc1 (stereo unspecified) | 10.7%
NC(=O)CN1CCCC1c1cncc(Oc2ccc(Cl)cc2)n1 (stereo unspecified) | 9.38%
CC(=O)N1CCN(c2nc(C(F)(F)F)nc3sc(C)c(C)c23)CC1 | -30.4%
COCc1ccccc1CNc1nnc(C)c(C)c1C#N | -155%
O[C@@H]1CN(c2noc(C3CC3)n2)CC[C@H]1c1ccc2ccccc2c1 | -24.7%
Cc1ccc(CN2CC[C@H]3CO[C@H](CN(C)Cc4ccco4)[C@H]3C2)s1 | 58.7%
CCC(C(=O)Nc1ccc(-c2nc(C)n[nH]2)cc1)N1CCCC1=O (stereo unspecified) | -34.4%
CCN1CCC(CNS(=O)(=O)N2CCc3ccccc3C2)C1 (stereo unspecified) | 53.9%
COc1cccc(-c2noc(C3CCN(Cc4ccc(C)cc4)C3)n2)c1 (stereo unspecified) | -97.2%

SMILES | INHIBITION
COc1ccc(S(=O)(=O)N2Cc3c(CN(C)C)nn(C)c3C2)cc1 | 40.7%
COc1cc(Cl)cc(CN2CCCC(N3CCCC3)C2)c1OC (stereo unspecified) | 64.1%
COc1cc(CNCc2ccco2)ccc1OCCO | -66.2%
CC(C)(O)CN1CCN(C(=O)c2cnn(-c3ccccc3F)c2)CC1 | -73.1%
CNC(=O)C1=NOC2(CCN(Cc3nccs3)C2)C1 (stereo unspecified) | -90.7%
COCCN1CCCC(c2nccnc2-c2cccc(Cl)c2)C1 (stereo unspecified) | 62.9%
CCN(c1ccc(C(=O)NCc2ccnc(C)n2)cc1)C(C)C | 22.7%
N#Cc1cn(C2CC2)c(=O)n(CC(O)c2ccc(F)cc2)c1=O (stereo unspecified) | 44.7%
Cc1ccc(NC(=O)CC2Cn3ncnc3NC2=O)cc1C (stereo unspecified) | -65.7%
CNc1nc(C2CCN(C(=O)CC3CCCC3)C2)nc2c1CN(C)CC2 (stereo unspecified) | -4.57%
CCN(CC)Cc1ccc(C(=O)NC2CCc3cc(Cl)ccc32)o1 (stereo unspecified) | 56%
O=C(C1CCC1)N1CCC(C2CCN(Cc3ccc(Cl)cc3)C2)CC1 (stereo unspecified) | 65.6%
Brc1csc(-c2noc(C3COCCO3)n2)c1 (stereo unspecified) | -301%
CC(C)NC(=O)CCN1CCCC1c1cccc2c1OCCO2 (stereo unspecified) | 53.4%
COc1cccc(CN2CCCCCC2c2cccc(C)c2)c1O (stereo unspecified) | 57.5%
CCN1CCC2(C1)CN(S(=O)(=O)c1cn(C)cn1)C2 | -42.2%
Cc1c(C(=O)NCCC(=O)N2CCCC2)cccc1-c1ccccn1 | -47.4%
Cc1oc(C)c(C(=O)NCc2cccnc2N(C)C)c1C | -69.8%
CCOc1ccc(CNC(=O)N(C)CC(C)(C)O)cc1C | -65.1%
Cc1ccccc1-c1cc(C(=O)N2CCCC(n3ccnc3C)C2)[nH]n1 (stereo unspecified) | -29.5%
Cc1noc(C)c1CNC(=O)N1CCC(OCC2CC2)CC1 | -65.8%
CN(C(=O)NCc1ccncc1)C1CCN(c2ccccc2)C1=O (stereo unspecified) | -128%

SMILES | INHIBITION
Cc1ccc2c(c1)C(NCc1ncnn1C)CC2 (stereo unspecified) | -64.9%
O=C(CC1CCCC1)N1C[C@@H]2CCN(c3cccnc3)C[C@@H]2C1 | -58.1%
COc1ccc(OCc2sc(C3(O)CCCNCC3)nc2C)cc1 (stereo unspecified) | 14.8%
CC(C)(NCc1ccc(C#N)cc1)c1ccc2c(c1)OCO2 | -0.993%
O=S(=O)(c1ccccc1)N1CCC2(CCCN2Cc2cccc(Cl)c2)C1 (stereo unspecified) | 18.8%
COCC1COCCC12CCN(S(=O)(=O)c1ccc(C)cc1)CC2 (stereo unspecified) | -71.5%
Cn1cc(NC(=O)N2CCC(c3ccccc3)CC2)ccc1=O | -187%
CN(C)CC(=O)N1CCC2(CC1)CN(c1ncccn1)CCO2 | 5.56%
Cc1cncc(C(=O)NCCSCc2cccs2)c1 | -11%
O=C(CCc1ccsc1)N1CCCC(n2cncn2)C1 (stereo unspecified) | -152%
CCCS(=O)(=O)N1CCC(NC(=O)c2cc3ccccc3s2)CC1 | 7.92%
CCOc1ccc(CNC(C)c2cccc(S(=O)(=O)NC)c2)cc1 (stereo unspecified) | 47.6%
COC(=O)c1ccc(S(=O)(=O)NCc2cccnc2N(C)C)cc1 | -8.55%
OC1(CNCc2ccc(F)c(C(F)(F)F)c2)CCOC1 (stereo unspecified) | -1.68%
CN(C)Cc1nnc(C2CCCN(c3nccc4ccccc34)C2)n1C (stereo unspecified) | -10.1%
CC(C)NC(=O)C1(Cc2ccccc2-c2cncnc2)CCCNC1 (stereo unspecified) | -14.3%
Cc1cc(Oc2ccccc2)nc(C2CCCCN2)n1 (stereo unspecified) | -17.4%
COc1ccc(C(C)NCc2c[nH]nc2C)cc1Br (stereo unspecified) | 20.5%
COc1nc2ccn(CCc3scnc3C)c(=O)c2cc1C#N | -31.6%
COc1ccccc1CN1CCCC(Cc2nccnc2N)C1 (stereo unspecified) | 62.1%
Cc1nn(C)cc1CN1CCC(C2Nc3ccccc3S(=O)(=O)N2)CC1 (stereo unspecified) | -123%
CS(=O)(=O)N1CC2(CCN(C(=O)c3ccncc3)CC2)c2ccccc21 | -67.5%

SMILES | INHIBITION
CN(Cc1ccncn1)C(=O)C1(Oc2ccc(Cl)cc2)CCNCC1 | -74.1%
CCNC(=O)[C@@H]1C[C@H](N)CN1Cc1ccc(-c2cc[nH]n2)o1 | -81.2%
COc1cc(CNCCn2cc(C)cn2)cc2c1OCCO2 | 58.2%
O=C(CNCCn1cccn1)NCC1(c2ccccc2)CCC1 | -77%
O=C(CCNc1ncccn1)N1CCCC(n2cccn2)C1 (stereo unspecified) | -28.6%
O=C(c1cccc(F)c1Cl)N(CCO)CC1CC1 | 9.7%
Cc1cccnc1CNC[C@H]1Cn2cc(-c3ccccc3)nc2CO1 | 30.8%
COC1CCN(CCNc2ncc(Br)cc2C)CC1 | 60.6%
Cc1noc(CNC(=O)C2CSCCC(=O)N2)n1 (stereo unspecified) | -164%
CCC(Nc1ccc(CCN2CCCCC2)cc1)C(N)=O (stereo unspecified) | 1.58%
CC(C)(C)c1cn(C2CCN(C3CCSC3)CC2)nn1 (stereo unspecified) | -103%
CN(C)C(=O)CN1CCc2ncnc(NC3CCC3)c2CC1 | -76.8%
O=C(c1cc(C2CC2)no1)N1C[C@@H]2CC[C@H]1CN(Cc1ccccn1)C2 | 9.2%
CC(C)c1cc(C(=O)NCCc2nc(-c3cccnc3)n[nH]2)[nH]n1 | 14.9%
Cc1cc(NC(=O)CN2CCCC2c2noc(C)n2)n(C(C)(C)C)n1 (stereo unspecified) | -108%
Cc1cccc(CN2CCOCC3(CCN(C4CCOCC4)C3)C2)n1 (stereo unspecified) | 42.5%
c1ccc(OCCNC2CCN(c3ncccn3)CC2)cc1 | -15.2%
c1csc(-c2noc(CNCCn3cccn3)n2)c1 | -114%
